The source of these data is article PMC10726135, “HNF4α isoforms regulate the circadian balance between carbohydrate and lipid metabolism in the liver”.

In all, about 18,000 sequences were measured (“log2 normalized intensity”: median about 0.39, highest 2% from about 6.6 on). This is one part of a sample in which the highest values are shown more often than they occur.

The target in this assay is T1, HNF4alpha2 (COS-7 nuclear extract) (Homo sapiens, UniProt P41235 1-474).
T1 sequence: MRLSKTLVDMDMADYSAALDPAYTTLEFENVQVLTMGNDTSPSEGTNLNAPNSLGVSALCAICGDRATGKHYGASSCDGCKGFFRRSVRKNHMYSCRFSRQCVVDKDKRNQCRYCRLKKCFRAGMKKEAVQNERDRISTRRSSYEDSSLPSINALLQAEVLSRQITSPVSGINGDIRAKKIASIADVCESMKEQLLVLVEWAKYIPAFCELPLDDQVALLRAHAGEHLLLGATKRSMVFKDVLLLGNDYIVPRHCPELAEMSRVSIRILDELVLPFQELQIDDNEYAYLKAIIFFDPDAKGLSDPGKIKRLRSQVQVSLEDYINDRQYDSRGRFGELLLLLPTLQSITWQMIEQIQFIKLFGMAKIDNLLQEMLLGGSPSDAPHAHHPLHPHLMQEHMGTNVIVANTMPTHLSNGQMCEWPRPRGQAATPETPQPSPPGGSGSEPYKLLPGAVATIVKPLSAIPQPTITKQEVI
Put plainly: protein-binding microarray; COS-7 nuclear extract on double-stranded Agilent 4x180k PBM; binding buffer, salt, pH and temperature not given in the material; high values mean tight binding. Conditions: chain copies: 2; label: 3' end of strand 1 on the slide; dsDNA, one strand shown. Put shortly: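 A custom Agilent SurePrint G3 4x180k array, spotted in quadruplicate with ~44,000 test sequences as ~60-nt oligonucleotides made double-stranded, was incubated with nuclear extracts. The extracts came from COS-7 cells transiently transfected by CaPO4 with a human HNF4α isoform expression vector. Bound HNF4α was imaged on an Agilent G2565CA scanner at 2-µm resolution, and the binding signal was taken as Agilent software's background-corrected, normalized gProcessedSignal.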
Consider “TTGACCTTTATACCTGTACGTTACTCTGTAGCCTAGGGAGATTAGAGTATCGGTCGA”, for which the binding signal came to 3.65 log2 normalized intensity.

In the case of “AGTTTGACTCCAAAGGGCTGGAGACTGAGTGCCTAGGGAGATTAGAGTATCGGTCGA”, the binding signal stood at -0.509 log2 normalized intensity.

As to “CCGCGACAAGCGTCGCTGAGTGGAGGCCCAGCCTAGGGAGATTAGAGTATCGGTCGA”, the binding signal was determined as -0.847 log2 normalized intensity.

Turning to “GTCAAGCAATGATCTTCATGAACTTCTGTCGCCTAGGGAGATTAGAGTATCGGTCGA”, the binding signal came out at 1.26 log2 normalized intensity.

Consider “CTCACATGAGCTAGAGCTCGTGTCATCTCTGCCTAGGGAGATTAGAGTATCGGTCGA”, for which the binding signal was -0.899 log2 normalized intensity.

Regarding “GGGCCATGACCTTTACCCCCATTTGGTAATGCCTAGGGAGATTAGAGTATCGGTCGA”, the binding signal is 6.29 log2 normalized intensity.

Turning to “TAGGTATGCCCCATGGTAAGAACTACAGTTGCCTAGGGAGATTAGAGTATCGGTCGA”, the binding signal worked out at 0.881 log2 normalized intensity.

Turning to “AGAGCACATTCTTCCATATAACCCTTGAACGCCTAGGGAGATTAGAGTATCGGTCGA”, the binding signal was 3.6 log2 normalized intensity.

Take “CCCTAATTACATATTAACCTTTGCCCCAGCGCCTAGGGAGATTAGAGTATCGGTCGA”: the binding signal turned out to be 6.63 log2 normalized intensity.

As for “TTGACCTTCGAACCCTTGCCATTTACATCAGCCTAGGGAGATTAGAGTATCGGTCGA”, the binding signal was found to be 5.38 log2 normalized intensity.

For the sequence “GTTAGATTAGTGTGCAGCTTTGTGTAAAACGCCTAGGGAGATTAGAGTATCGGTCGA”, the binding signal was 0.946 log2 normalized intensity.

Turning to “CAGAGGCTTCCTCTTTGGTGCAAAGGTCAGGCCTAGGGAGATTAGAGTATCGGTCGA”, the binding signal was found to be 6.86 log2 normalized intensity.

As to “CTTCTCCGCGGCGGGCCCTCGACCTTTGCCGCCTAGGGAGATTAGAGTATCGGTCGA”, the binding signal came out at 5.07 log2 normalized intensity.

For the sequence “AGGCTGAAGGGAAGCTCTGGGAGTGCCCTTGCCTAGGGAGATTAGAGTATCGGTCGA”, the binding signal stood at 1.93 log2 normalized intensity.

With “GAGTGACCTGGTATTGCAAGTATTTCACCCGCCTAGGGAGATTAGAGTATCGGTCGA”, the binding signal came out at 1.57 log2 normalized intensity.

For “GGGGGTAAAGTGGATTGCTGGCCTTTTATCGCCTAGGGAGATTAGAGTATCGGTCGA”, the binding signal is 0.814 log2 normalized intensity.

“TTTCTGTAAAGCTTTATTTTGGGGCTGTATGCCTAGGGAGATTAGAGTATCGGTCGA”: the binding signal is 0.324 log2 normalized intensity.

With “TTCAAAGGACAGACTTTGGACCTGGCCCTCGCCTAGGGAGATTAGAGTATCGGTCGA”, the binding signal worked out at 5.66 log2 normalized intensity.

With “GATTGGACTTTGGCCTGTGAATCCACATTCGCCTAGGGAGATTAGAGTATCGGTCGA”, the binding signal amounted to 5.98 log2 normalized intensity.

Consider “CACCCCCATGCAAGTTCCCACAGAGCCCACGCCTAGGGAGATTAGAGTATCGGTCGA”, for which the binding signal is 4.54 log2 normalized intensity.

In the case of “ATGTTGGGCAACTACCTCAAAGTTTTGTTAGCCTAGGGAGATTAGAGTATCGGTCGA”, the binding signal came out at 0.0615 log2 normalized intensity.

As for “GAGTGGACTTTGGCTTATGCAAATGTTATGGCCTAGGGAGATTAGAGTATCGGTCGA”, the binding signal stood at 4.25 log2 normalized intensity.

Consider “GAGATGAGGCTCAGACCTGACCTTTGGATTGCCTAGGGAGATTAGAGTATCGGTCGA”, for which the binding signal was found to be 7.99 log2 normalized intensity.

On to “GTTAAGTGAGTGGACTTTGGTCCTGGTCAGGCCTAGGGAGATTAGAGTATCGGTCGA”, for which the binding signal turned out to be 6.52 log2 normalized intensity.

Turning to “GTCACCACCTTTTTTGGCCTTTACCCCTTGGCCTAGGGAGATTAGAGTATCGGTCGA”, the binding signal came out at 4.8 log2 normalized intensity.

Consider “TCCCTCTGCTCCCCTGGCCTCACCCTTGTCGCCTAGGGAGATTAGAGTATCGGTCGA”, for which the binding signal came out at 2.72 log2 normalized intensity.

Consider “CACTGGCTCTGGGGTCAAAGTCCCCTGAGCGCCTAGGGAGATTAGAGTATCGGTCGA”, for which the binding signal was determined as 7.16 log2 normalized intensity.

Take “GTATTAACATGTAAATATGACCTTTGCTTTGCCTAGGGAGATTAGAGTATCGGTCGA”: the binding signal worked out at 6.44 log2 normalized intensity.

As for “AAGGGCAGCAGTAACCCCCCAGGAGCGAGTGCCTAGGGAGATTAGAGTATCGGTCGA”, the binding signal worked out at 3.54 log2 normalized intensity.

As to “GACCTCTGCCCTTCCACCCACTTTATCTTCGCCTAGGGAGATTAGAGTATCGGTCGA”, the binding signal was 3.26 log2 normalized intensity.

With “AGAAATGTTATCTCAGTAGACTAACGTATGGCCTAGGGAGATTAGAGTATCGGTCGA”, the binding signal came out at 0.476 log2 normalized intensity.

In the case of “CACAGCTGGACTTTGGCTGCAAAATTTGAAGCCTAGGGAGATTAGAGTATCGGTCGA”, the binding signal worked out at 3.04 log2 normalized intensity.

As for “TTGCCCACATTCACACAATCAGTGTGTTGAGCCTAGGGAGATTAGAGTATCGGTCGA”, the binding signal was -0.0239 log2 normalized intensity.

Regarding “CCTCGAGGCAACCTTTGACCTGGTACTATGGCCTAGGGAGATTAGAGTATCGGTCGA”, the binding signal came out at 6.02 log2 normalized intensity.

For “ACAGCCTTTTGAGTTTCTACCATAGACCCTGCCTAGGGAGATTAGAGTATCGGTCGA”, the binding signal was 1.05 log2 normalized intensity.

Take “CAAAGGACATTTCTAAAAATAGCCTTACTTGCCTAGGGAGATTAGAGTATCGGTCGA”: the binding signal came out at -0.901 log2 normalized intensity.

As for “CAAATTGCTGACTTTCTGTGTCTTGGCAGTGCCTAGGGAGATTAGAGTATCGGTCGA”, the binding signal is 1.59 log2 normalized intensity.

For the sequence “ACACTTGCCCTTTGCCCTCACTGGTAGAAGGCCTAGGGAGATTAGAGTATCGGTCGA”, the binding signal came out at 5.09 log2 normalized intensity.

In the case of “GAGGAGAGAGTAAATAATTGATGAAACAGGGCCTAGGGAGATTAGAGTATCGGTCGA”, the binding signal amounted to -0.991 log2 normalized intensity.

In the case of “ATGTGGTCCTAAGACTAACCTTTGACCATCGCCTAGGGAGATTAGAGTATCGGTCGA”, the binding signal is 7.45 log2 normalized intensity.

In the case of “ATAATTCAGTTTCATTGCACTTTGCCCTCTGCCTAGGGAGATTAGAGTATCGGTCGA”, the binding signal is 8.65 log2 normalized intensity.

In the case of “GGGCAGCAAACCTACCTGAACTTTGCCCCAGCCTAGGGAGATTAGAGTATCGGTCGA”, the binding signal came out at 7.99 log2 normalized intensity.

As for “AACTCTCAGTTTGGCTCTTATGTCCCTCCTGCCTAGGGAGATTAGAGTATCGGTCGA”, the binding signal is 1.35 log2 normalized intensity.
